According to PubChem BioAssay (Tox21):
Inconclusive results are not listed. Values without a mark were called inactive. Calls follow the shape of the dose curve; as a rule, active = well fitted activation curve with a large enough effect in the signal ratio in the repeat runs, with a control signal flat (not every such curve was filed as active); inconclusive = weak or mixed curves; inactive = flat fitted curve, though single readings scatter; the % refers to the signal ratio. Where a SMILES comes first, the peptide text is derived from it. [ ]: non-standard residue; d: D form. pGlu = O=C1CC[C@@H](C(=O)O)N1

assay: qHTS assay for small molecule activators of the heat shock response signaling pathway (AID 743210); conditions: HeLa HSE-bla reporter, beta-lactamase ratio, 5 h; series mostly up to 62.6 µM; activation: at the top concentration
Text: U.S. Tox21 Program National Center for Advancing Translational Sciences [NCATS] NIH Chemical Genomics Center [NCGC] U.S. Environmental Protection Agency [EPA] National Institutes of Environmental Health Sciences [NIEHS] National Toxicology Program [NTP] U.S. Food and Drug Administration [FDA] Tox21 Assay Overview: Various chemicals, environmental and physiological stress conditions may lead to the activation of heat shock response/ unfolded protein response (HSR/UPR). There are three heat shock transcription factors (HSFs) (HSF-1, -2, and -4) mediating transcriptional regulation of the human HSR. To identify the compounds that activate HSR signaling, HSE-bla HeLa cell line (Invitrogen, Carlsbad, CA, USA) containing a beta-lactamase reporter gene under the control of the heat shock response elements was used to screen the Tox21 10K compound library.
Tox21 Assay Protocol Summary: The CellSensor HSE-bla HeLa cells (Invitrogen, Carlsbad, CA, USA) were dispensed at 1500 cells/6uL/well into 1536-well black wall/clear bottom plates using a Multidrop combi (Thermo Fisher Scientific, Waltham, MA) dispenser. After the assay plates were incubated at 37 C and 5% CO2 overnight, 23 nL of compounds dissolved in DMSO, positive controls or DMSO only was transferred to the assay plate by a Pintool station (Kalypsys, San Diego, CA). The plates were incubated at 37 C for 5 h. After 1 uL of LiveBLAzerTM B/G FRET substrate was added using a Flying Reagent Dispenser (Beckman Coulter, Indianapolis, IN, USA), the plates were incubated at room temperature for 2.5 h, and fluorescence intensity was measured by an Envision plate reader (PerkinElmer, Shelton, CT).
% is scaled to controls: 0 for no effect and ±100 for the full control effect.

Structure (SMILES)	activation
CCO[Si](OCC)(OCC)c1ccccc1	-0.026%
CC[N+](CC)(CC)CCOc1cccc(OCC[N+](CC)(CC)CC)c1OCC[N+](CC)(CC)CC	0.175%
CC(COc1ccccc1)NN (stereo not given)	-0.354%
CO[C@@]1(NC(=O)CSC[C@@H](N)C(=O)O)C(=O)N2C(C(=O)O)=C(CSc3nnnn3C)CS[C@@H]21	-0.0247%
CC1(C)[C@@H]2CC[C@@]1(C)[C@H](O)C2	-0.0286%
O=S(=O)(O)c1cccc2ccccc12	-1.42%
CCCCc1ccc2c(n1)[C@@H](c1ccc(OC)cc1C[C@H](C)C(=O)O)[C@H](C(=O)O)[C@H]2c1ccc2c(c1)OCO2	-1.16%
CCOC(=O)OC(C)OC1=C(C(=O)Nc2ccccn2)N(C)S(=O)(=O)c2ccccc21 (stereo not given)	-2.22%
Cc1ncc([C@@H](CCCCCCc2ccc3c(n2)NCCC3)CC(=O)O)cn1	-0.888%
CC(C)(C)OC(=O)c1cccc(N)c1	0.166% [at 81.1 µM]
Cc1c(N)c(=O)n(-c2ccccc2)n1C	-1.25%
CC(C)C[C@@H](N)C(=O)O	-0.422% [at 29.1 µM]
CCCn1cc[n+](C)c1C	-2.1% [at 81.1 µM]
Cc1ccnc(NS(=O)(=O)c2ccc(N)cc2)n1	-0.598%
COCCOC[C@H](CC1(C(=O)NC2CCC(C(=O)O)CC2)CCCC1)C(=O)Oc1ccc2c(c1)CCC2 (stereo not given in full)	-0.827%
Cc1ccc(-c2ncc(Cl)cc2-c2ccc(S(C)(=O)=O)cc2)cn1	-0.175%
Cc1nc2ccc(CN(C)c3ccc(C(=O)N[C@@H](CCC(=O)O)C(=O)O)s3)cc2c(=O)[nH]1	3.32%
C=CCOCC(O)CO (stereo not given)	-0.315%
CCCCCCCCCCCCCCCCCCO	-1.03%
CCCCCCCC1CCCC1=O (stereo not given)	-0.0605%

Structure (SMILES)	activation
Cc1coc2ccccc2c1=O	-0.204%
CC(=O)c1ccc2ccccc2c1	0.68%
C[N+]1(CC2COC(c3ccccc3)(c3ccccc3)O2)CCCCC1 (stereo not given)	0.125% [at 29.1 µM]
CCCCCCCCCCCCCCC(=O)O	1.21% [at 81.1 µM]
COCCOCC(OC)OC	-0.416%
C[C@H]1C[C@H]2[C@@H]3CCC4=CC(=O)C=C[C@]4(C)[C@H]3C(=O)C[C@]2(C)[C@@]1(O)C(=O)CO	-1.16%
NO	-1.57% [at 81.1 µM]
CC(=O)c1cnccn1	-0.378% [at 81.1 µM]
O=C(O)CNC(=O)c1ccccc1	0.308%
c1ccc(CCc2ccccc2)cc1	-0.234%
CCOC(=O)C1=NOC(c2ccccc2)(c2ccccc2)C1	-0.127%
CC(C#N)(CCC(=O)O)N=NC(C)(C#N)CCC(=O)O (stereo not given)	-1.26%
NC(=O)N1c2ccccc2CC(=O)c2ccccc21	1.15%
NC(=O)N[C@@H](CCC(=O)O)C(=O)O	-0.3%
CCCCOCCOC(=O)COc1cc(Cl)c(Cl)cc1Cl	0%
COc1ccc2cc1Oc1cc3c(cc1OC)CC[N+](C)(C)[C@H]3Cc1ccc(cc1)Oc1c(OC)c(OC)cc3c1[C@@H](C2)[N+](C)(C)CC3	0.153%
C=C(C)C(=O)OCC1CCCO1 (stereo not given)	-0.0572%
CCNC(=O)[C@@H]1CCCN1C(=O)[C@H](CCCN=C(N)N)NC(=O)[C@H](CC(C)C)NC(=O)CNC(=O)[C@H](Cc1ccc(O)cc1)NC(=O)[C@H](CO)NC(=O)[C@H](Cc1c[nH]c2ccccc12)NC(=O)[C@H](Cc1cnc[nH]1)NC(=O)[C@@H]1CCC(=O)N1 ([pGlu]HWSYGLRP-NHEt)	-1.54%
CC(C)CCCO	0.0858%
CCNS(=O)(=O)c1ccc(C)cc1	-0.903% [at 81.1 µM]
